Assay results reported in PubChem BioAssay (NCI).
About 79,000 compounds went through this panel and 15% of them were active in at least one assay; those are over-represented in the sample as a whole. Unmarked numbers belong to inactive results. The source made the active and inactive calls. Rule as the data show it: active = growth inhibition above about 70%; inactive = the rest.

Columns and labels:
[1] = NCI Yeast Anticancer Drug Screen. Data for the rad50 strain (AID 155);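 also: 0% = growth of vehicle-only cultures of the same strain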; settings: S. cerevisiae rad50 strain growth inhibition, active compounds read high
Procedure, shortened: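 Inhibition values express reduced yeast growth in compound-treated cultures relative to vehicle-treated controls.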

[2] = NCI Yeast Anticancer Drug Screen. Data for the mec2-1 strain (AID 157); settings: S. cerevisiae mec2-1 strain, active compounds read high
Procedure, shortened: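 Each compound was tested on mec2-1 yeast, a strain altered in DNA damage repair or cell cycle control. Growth inhibition is reported relative to vehicle.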

[3] = NCI Yeast Anticancer Drug Screen. Data for the sgs1 mgt1 strain (AID 161);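 also: 0% = growth of cultures given vehicle only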; settings: S. cerevisiae sgs1 mgt1 strain, active compounds read high
Procedure, shortened: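 Inhibition of yeast growth, normalised to vehicle-treated controls, is reported for a strain bearing genetic alterations in DNA damage repair.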

[4] = NCI Yeast Anticancer Drug Screen. Data for the cln2 rad14 strain (AID 165);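 also: 0% = growth equal to vehicle treated cultures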; settings: S. cerevisiae cln2 rad14 strain, active compounds read high
Procedure, shortened: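 Test compounds were added to cln2 rad14 yeast cultures; inhibition of growth was then determined by comparison with vehicle treatment.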

[5] = NCI Yeast Anticancer Drug Screen. Data for the bub3 strain (AID 167); settings: S. cerevisiae bub3 mutant strain, active compounds read high
Procedure, shortened: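 Steps: expose the mutant yeast strain to compound; grow alongside vehicle-treated cultures; measure growth; express inhibition against the vehicle cultures.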

[6] = NCI Yeast Anticancer Drug Screen. Data for the mlh1 rad18 strain (AID 175); settings: S. cerevisiae mlh1 rad18 strain growth inhibition, active compounds read high
Procedure, shortened: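 Inhibition values reflect reduced growth of mutant yeast versus vehicle-treated controls following compound exposure; the mutations affect DNA damage repair.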

[7] = at 5.0 µM (retest, dose inferred, filed as 0.5)
[8] = at 50.0 µM (retest, dose inferred, filed as 5.0)

Compound	growth inhibition [1, 7]	growth inhibition [1, 8]	growth inhibition ([1]; at 50.0 µM)	growth inhibition [2, 7]	growth inhibition [2, 8]	growth inhibition ([2]; at 50.0 µM)	growth inhibition [3, 7]	growth inhibition [3, 8]	growth inhibition ([3]; at 50.0 µM)	growth inhibition [4, 7]	growth inhibition [4, 8]	growth inhibition ([4]; at 50.0 µM)	growth inhibition [5, 7]	growth inhibition [5, 8]	growth inhibition ([5]; at 50.0 µM)	growth inhibition [6, 7]	growth inhibition [6, 8]	growth inhibition ([6]; at 50.0 µM)
C=C(C)C1CC2=C(O1)C(=O)c1ccccc1C2=O (configuration not stated)	8%	99% (active)	91.9% (active)	0%	95% (active)	82.5% (active)	7%	99% (active)	73% (active)	-9%	37%	59.9%	59%	96% (active)	93.1% (active)	11%	98% (active)	89.8% (active)
CCN(CC)CCNc1c2ccccc2nc2cccc([N+](=O)[O-])c12	88% (active)	97% (active)	68.2%	95% (active)	99% (active)	61.4%	94% (active)	99% (active)	55%	85% (active)	98% (active)	86.5% (active)	93% (active)	99% (active)	2.85%	92% (active)	97% (active)	62.9%
CC1=C(C(=O)Nc2cccc(Cl)c2)C(c2ccc([N+](=O)[O-])cc2)C(C(=O)Nc2cccc(Cl)c2)=C(C)N1	44%	44%	57.9%	52%	52%	81.8% (active)	34%	34%	65%	32%	32%	79.5% (active)	49%	49%	74.7% (active)	51%	51%	61.8%
O=C(c1ccccc1)N(C1CCCCC1)C1CCCCC1	7%	97% (active)	98.1% (active)	1%	98% (active)	98.5% (active)	5%	97% (active)	99% (active)	-2%	95% (active)	98.9% (active)	-3%	93% (active)	98% (active)	5%	97% (active)	98.3% (active)
CCCCCCCCCCCCNC(=O)C[n+]1cccc(C(=O)N(C)C)c1	-5%	33%	68.3%	-24%	-13%	58%	-17%	46%	91.4% (active)	-15%	13%	24.6%	-9%	21%	3.35%	7%	44%	53.4%
COc1ccc(-c2cc(-c3ccco3)c(C#N)c(=S)n2C2OC(CO)C(O)C(O)C2O)cc1 (configuration not stated)	-8%	1%	5.1%	3%	-12%	4.3%	-1%	-3%	-15.2%	15%	16%	30.1%	2%	7%	-3%	10%	20%	4.1%
Cc1ccc(OS(=O)(=O)c2ccc(Br)cc2)cc1	2%	5%	-6%	-16%	10%	0.05%	8%	19%	-3.65%	9%	6%	-1%	16%	41%	-7%	3%	31%	12.7%
O=C(Sc1c(-c2ccccc2)c(=O)n(-c2ccccc2)c(=S)n1-c1ccccc1)c1cccs1	37%	92% (active)	72.2% (active)	39%	95% (active)	73.1% (active)	23%	93% (active)	77.9% (active)	25%	92% (active)	56%	47%	95% (active)	84% (active)	66%	95% (active)	77.6% (active)
CN1C(OCc2ccccc2)c2c(ccc3c2OCO3)C2C=Cc3cc4c(cc3C21)OCO4 (configuration not stated)	47%	99% (active)	92.8% (active)	39%	99% (active)	93.2% (active)	96% (active)	100% (active)	93% (active)	89% (active)	98% (active)	92.7% (active)	93% (active)	99% (active)	91.8% (active)	96% (active)	99% (active)	91.1% (active)
COC(=O)c1ccc(NN)cc1	12%	39%	65.8%	4%	19%	61%	3%	17%	36.1%	3%	42%	46.1%	3%	85% (active)	86% (active)	4%	42%	40.9%
CCC1=C(c2ccc(OC(C)=O)cc2)Cc2cc(OC(C)=O)ccc21	-14%	64%	-4.5%	-13%	67%	-9%	-3%	72% (active)	5.55%	-9%	79% (active)	4%	-3%	83% (active)	26%	-13%	84% (active)	4.55%
NC1=C(O)C(=O)C(c2c3ccccc3cc3ccccc23)O1 (configuration not stated)	16%	98% (active)	98.2% (active)	17%	98% (active)	98% (active)	8%	98% (active)	97.8% (active)	7%	95% (active)	95.9% (active)	16%	98% (active)	97.3% (active)	4%	98% (active)	97.5% (active)
Cc1[nH]ccc2c(C)c3nc4ccccc4c3cc12	47%	97% (active)	90% (active)	10%	87% (active)	88.3% (active)	14%	87% (active)	90.5% (active)	4%	82% (active)	82.9% (active)	9%	73% (active)	89% (active)	13%	95% (active)	90.3% (active)
CC(=O)N=C1N(/C=C2\C(=O)Oc3ccccc3C2=O)C(=O)/C(=C/c2cccc(Cl)c2Cl)N1C	5%	89% (active)	-7.75%	12%	61%	0.2%	-12%	8%	28.2%	7%	25%	-21.8%	-11%	17%	-37.5%	13%	95% (active)	-22.4%
COc1ccc2nc3cc(Cl)ccc3c(Nc3ccc(O)c(CN4CCN(C)CC4)c3)c2c1	25%	43%	66.9%	7%	-11%	-26.7%	8%	6%	32%	21%	2%	27.6%	8%	6%	-33.8%	13%	1%	-2.9%
CN1CCS(=O)(=O)C1=O	3%	87% (active)	90.3% (active)	2%	93% (active)	95.8% (active)	1%	75% (active)	42.8%	10%	54%	86.3% (active)	5%	94% (active)	98% (active)	1%	63%	93.2% (active)
CC(=N/NC(=S)NCC(C)C)/C(C)=N\Nc1ccc(Cl)cc1	2%	81% (active)	95% (active)	-1%	79% (active)	73.2% (active)	1%	91% (active)	92.4% (active)	-4%	79% (active)	72.8% (active)	-4%	82% (active)	93.7% (active)	0%	90% (active)	92% (active)
C=Cc1cc(=O)oc2cc(OC)ccc12	20%	98% (active)	71.4% (active)	22%	99% (active)	86.2% (active)	22%	98% (active)	61.2%	14%	99% (active)	72.2% (active)	14%	98% (active)	93.2% (active)	30%	98% (active)	93.8% (active)
O=C(Nc1ncnc2c1ncn2C1CC(O)C(CO)O1)c1ccccc1 (configuration not stated)	1%	1%	-2.25%	-2%	0%	-11.3%	-1%	1%	-0.05%	-6%	-2%	-23.9%	-2%	-1%	54.1%	-4%	4%	-17.8%
